Rows were chosen to be rich in hits. Some 10% of all compounds tested hit in one or more screens of this group.
Mm-Cpn inhibitor = M. maripaludis TRiC chaperonin inhibition | hit rate 0.031% among 330,000 | purified Mm-Cpn ATPase, ADP Transcreener TR-FRET | Potency, µM (highest dose often 76.9 µM), inactives show at the top dose activity, negative = inhibition, hits mostly inhibitors | AID 504842; further: potency means the concentration at half of the fitted maximal effect; nearly all actives have a fitted effect of over 80% in size
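ATPase read-out: TR-FRET ADP immunoassay (anti-ADP Eu cryptate vs ADP-d2), ex 320 nm, em 590/665 nm; signal drops as ADP forms. Enzyme 25 nM, ATP 10 uM, 30 min at 37°C after 10 min compound preincubation.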
G9a block = blocks human histone lysine methyltransferase G9a; Q96KQ7; Potency, µM (doses to about 102 µM), for the others: at the top dose activity, negative = inhibition, hits mostly inhibitors; G9a H3K9 monomethylation, AlphaScreen, 2 h; hit rate 8.8% among 350,000; further: potency means the concentration at half of the fitted maximal effect; nearly all actives have a fitted effect of over 75% in size
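Signal arises when biotinylated H3K9 peptide, once monomethylated, bridges streptavidin donor and antibody-captured acceptor beads. Enzyme at 20 nM was preincubated 15 min with test compounds; peptide 500 nM and SAM 20 uM then reacted for 2 h.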
VDR inh = inhibitors of human vitamin D receptor; Potency, µM, for inactives: max response, negative = inhibition, actives largely listed as inhibitors; hit rate 0.93% among 400,000; AID 504847; VDR-SRC2-3 peptide fluorescence polarization, 2 h; P11473; further: potency means the concentration at half of the fitted maximal effect
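VDR–SRC2-3 interaction, FP format. Cmpds 23 nl via pintool, brief spin, 2 h ambient incubation.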
CCT modulator = modulators of cytosolic chaperonin (CCT/TRiC) activity; purified chaperonin ATPase assay, HTRF ADP detection, 30 min; activity change, % (no concentration beside the values), hits read low; hit rate 0.3% among 360,000; AID 651819; in the data active means activity change below about -30%
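ATPase activity: ADP formed was measured by HTRF Transcreener (665/615 nm ratio) after 30 min at 37 deg C with 10 uM ATP. Compounds screened at one 76 uM concentration against 40 or 20 nM TRiC in Tris pH 7.4/KCl/MgCl2/DTT buffer.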
Sfp PPTase inh = Sfp phosphopantetheinyl transferase inhibition; hit rate 3.5% among 310,000; Q9F4F7; AID 1490; Potency, µM, inactives show largest response in the series, negative = inhibition, actives largely listed as inhibitors; Biochemical Sfp PPTase activity, qHTS;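 further: the enzyme is Sfp with the accession as filed and its product quenches rhodamine fluorescence; potency means the concentration at half of the fitted maximal effect; 0% = enzyme reaction without inhibitor and -100% = no enzyme wells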
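Buffer: 50 mM Hepes-Na pH 7.6, 10 mM MgCl2, 0.01% Nonidet P-40, 0.01% BSA. Enzyme 15 nM, pre-exposed to compound 15 min; substrates then added and fluorescence change tracked over 30 min.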
PLK1 PBD inh = blocks phosphopeptide binding to human PLK1 polo-box domain; P53350; Plk1 PBD binding of FITC phosphopeptide, fluorescence polarization; Potency, µM, without a hit: max response, negative = inhibition, most hits filed as inhibitors; hit rate 2.8% among 360,000; AID 720504; further: potency means the concentration at half of the fitted maximal effect; series mostly up to about 57 µM; nearly all actives have a fitted effect of over 65% in size
Target sequence (P53350 whole entry, looked up, the tested form may be a part): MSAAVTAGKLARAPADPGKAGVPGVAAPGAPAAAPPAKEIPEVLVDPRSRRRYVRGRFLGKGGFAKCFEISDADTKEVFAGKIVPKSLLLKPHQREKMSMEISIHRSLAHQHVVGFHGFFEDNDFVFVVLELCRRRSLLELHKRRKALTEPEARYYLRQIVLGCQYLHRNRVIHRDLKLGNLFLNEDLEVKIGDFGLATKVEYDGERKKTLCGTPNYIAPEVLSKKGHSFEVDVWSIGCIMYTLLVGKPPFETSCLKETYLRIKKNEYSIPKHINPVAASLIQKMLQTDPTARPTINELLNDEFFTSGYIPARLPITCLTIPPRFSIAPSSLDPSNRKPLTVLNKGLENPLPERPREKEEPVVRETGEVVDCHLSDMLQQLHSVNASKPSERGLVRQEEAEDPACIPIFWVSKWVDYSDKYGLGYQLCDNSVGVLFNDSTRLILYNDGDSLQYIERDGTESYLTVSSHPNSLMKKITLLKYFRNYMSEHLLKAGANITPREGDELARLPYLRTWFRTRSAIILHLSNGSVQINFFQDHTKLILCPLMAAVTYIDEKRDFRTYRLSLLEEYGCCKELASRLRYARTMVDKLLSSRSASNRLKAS
The depositor's hits bear a star; u = inconclusive; x = no result given; [ ] = remark or other dose. Unless noted, the call rests on the fitted dose curve; in most records, active means well fitted curve in the direction sought with a large enough effect; inconclusive means small, poorly fitted or top-dose-only effect, or another doubt; inactive means no such curve, though single readings can be large; an effect the other way counts as inactive or inconclusive. Unless noted, on the % scale 0 is the no-effect control and ±100 the full control effect.

SMILES	Mm-Cpn inhibitor	G9a block	VDR inh	CCT modulator	Sfp PPTase inh	PLK1 PBD inh
COc1ccccc1NS(=O)(=O)c1cc(N)ccc1N1CCCC1	1%	x	89µM*	-13	x	6.7µM*
Cc1[nH]c2ccccc2c1C(O)c1ccncc1 (stereo not drawn)	-3%	-41%	9%	1	21%	-12%
CCOC(=O)c1c(S(=O)(=O)N2CCN(c3ccccc3OC)CC2)c(C)n(C)c1C	x	-20%[59 µM]	4%	x	x	x
O=C(CCc1ccccc1)NCCCN1CCOCC1	1%	-3%	3%	-31*	-16%	-19%
CC(=O)c1ccc(NC(=O)CN2CCOCC2)cc1	0%	-10%[59 µM]	u	-2	10%	-4%
CC1=C(/C=C/C(=O)O)C(C)(C)CCC1	-1%	-55%[59 µM]	-19%	-5	13%	-8%
COc1ccc(OC)c(CCNC(=O)c2cc3c(s2)-c2c(C)cccc2OC3)c1	x	20%[59 µM]	u	x	x	x
Cc1ccc(Cl)cc1N1CCN(C(=O)CCCn2c(=O)[nH]c3ccc(Br)cc3c2=O)CC1	x	-28%[59 µM]	-21%	x	x	x
Cc1ccc(C2C=C(c3ccc4c(c3)OCO4)Nc3ncnn32)cc1 (stereo not drawn)	1%	u	17%	0	-19%	-12%
CCCOc1cccc(-c2cc(C(=O)NNC(=S)NCC)c3ccccc3n2)c1	1%	-49%[12.7 µM]	-13%	-5	5%	-25%
COc1ccc(-c2nc(-c3ccccc3)[nH]c(=O)c2C#N)cc1	0%	3%	10%	0	12%	-16%
Fc1ccc(-c2csc3ncnc(Cl)c23)cc1	-2%	-15%	u	-2	-3%	21µM*
O=C(Cn1c(CSc2ccccc2)nc2ccccc21)Nc1ccccc1	-5%	18%	x	x	-21%	x
CCc1ccc(S(=O)(=O)/N=C2\C=C(NS(=O)(=O)c3ccccc3)C(=O)c3ccccc32)cc1	-3%	13µM*	u	2	-6%	21µM*
COc1cccc(Nc2ncc3nc(C)c(=O)n(C[C@H]4CCCO4)c3n2)c1	x	9%[0.501 µM]	-6%	x	7%	x
COc1cc(CO)ccc1OCC(=O)Nc1ccc(Br)cc1	u	x	-1%	0	-4%	-11%
COCCCNCCCCOc1c(Cl)cc(C)cc1Br	-4%	x	11%	-1	-53%	-2%
CCOC(=O)c1cc(NC(=O)c2ccc(F)cc2)c(=O)n2c1oc1ccc(Cl)cc12	x	46%[59 µM]	1%	x	x	x
CCc1cc2c(CN(C)Cc3ccccc3F)cc(=O)oc2cc1O	-4%	50µM*	-5%	0	14%	-3%
C=CCNCCCCOc1ccc(C)cc1[N+](=O)[O-]	1%	13µM*	-20%	-3	-13%	-3%
Cc1ccc2c(c1)NC(=O)CC(c1ccccc1)=N2	0%	-6%[59 µM]	-10%	0	8%	-6%
Cc1cc(C)c2c(=O)n(CC(=O)NC3CCCC3)sc2n1	0%	0.5µM*	10µM*	-3	2.8µM*	1.9µM*
Cc1ccc2c(CC(=O)N3CCN(c4cccc(Cl)c4)CC3)coc2c1	x	-31%[59 µM]	19%	x	x	x
Cc1ccc2nc3sc(C(=O)Nc4c(C)[nH]c(=O)[nH]c4=O)c(N)c3cc2c1	-3%	10µM*	9%	2	-17%	-8%
O=C(NCCO)/C(=C/c1ccco1)NC(=O)c1ccco1	x	x	-15%	-5	x	-11%
SMILES	Mm-Cpn inhibitor	G9a block	VDR inh	CCT modulator	Sfp PPTase inh	PLK1 PBD inh
CCOC(=O)c1cccc(NC(=O)c2cn(-c3cccc(OC)c3)c(=O)c3ccccc23)c1	x	10µM*	-1%	x	x	x
COc1ccc(NC(=S)NC2CCCCC2)c(OC)c1	1%	50µM*	u	-5	-5%	-19%
Cc1ccc(CN2CCNC(=O)C2CC(=O)N(C)C2CCCCC2)cc1 (stereo not drawn)	1%	45µM*	4%	0	6%	-18%
Cc1c(C(=O)Nc2ccc(F)cc2F)oc2ccc3c(c12)C(=O)CC(C)(C)O3	x	-33%[59 µM]	0%	x	x	x
COc1ccc(OC)c(NC(=O)CCN2CC(C)CC(C)C2)c1 (stereo not drawn)	0%	20%[0.501 µM]	-21%	0	0%	24µM*
CC(NC(=O)CN(C)Cc1cccc(Cl)c1)c1ccccc1 (stereo not drawn)	-3%	25µM*	-1%	1	-22%	2%
COCCCNC(=S)NNC(=S)Nc1cccc(Cl)c1	-4%	x	u	-3	22µM*	-29%
CC(C)OC(=O)CC(=O)CSc1nc(-c2ccc(F)cc2)cc(-c2ccccc2)c1C#N	u	32%[59 µM]	u	-3	3%	24µM*
C=CCOc1cccc(C2C(C(=O)c3ccc(C)o3)=C(O)C(=O)N2c2nccs2)c1 (stereo not drawn)	-18%	32µM*	-13%	1	u	u
O=C(c1ccc2c(c1)N(Cc1ccccc1)CCS2)N1CCCCC1	-6%	-50%[59 µM]	-20%	-3	40µM*	-12%
CCc1ccc(-c2nc(CS(=O)CC(=O)NCCCN3CCC(C)CC3)c(C)o2)cc1 (stereo not drawn)	1%	22%[59 µM]	-9%	2	17%	27µM*
COc1ccc(N2CCN(S(=O)(=O)c3c(C)nc4sc(C)cn4c3=O)CC2)cc1	x	u	2%	x	x	x
Cc1nnc(Nc2ccc(Cl)cc2)s1	1%	u	-4%	1	7%	-5%
COc1ccc(O[C@H]2C=C[C@@H](c3ccccc3)O[C@H]2CO/N=C(/C)CCC(=O)OC[C@@H]2O[C@H](C#Cc3ccccc3)C=C[C@@H]2Oc2ccc(C)cc2)cc1	x	x	x	x	5%	x
CC1CCC2C(=O)N3C(CCC(C)C3c3ccccc3Br)C(=O)N2C1c1ccc(C#CCN(C)C)cc1 (stereo not drawn)	x	x	x	x	18%	x
S=C(NCc1ccccc1)NNc1ccccc1	-2%	40µM*	-27%	-4	-10%	u
CCN(CC)c1ccc(-c2nc3cnccn3c2NC2CCCC2)cc1	2%	50µM*	-16%	-1	-24%	3%
COc1cccc(N2CCN(C(=O)c3ccc4c(Cl)c5c(nc4c3)CCCC5)CC2)c1	x	u	-9%	x	x	x
O=C(CSc1nc2ccccc2n1CCc1ccccc1)N1CCOCC1	0%	50µM*	0%	-1	5%	6%
CN(C)C(=O)c1ccc(-c2cc(NCc3cccnc3)ncn2)cc1	x	11%[0.501 µM]	-2%	x	23%	x

Screening results as filed in PubChem.
